In PubChem BioAssay (EPA / NIEHS):
“And” between values parts separate entries of the source, which are not always exact repeats. Identical values can stand only once. Inconclusive results are not listed. The source made the active and inactive calls. How the source made its calls, unless noted: active means hit-call score of the fitted dose curve at least 0.9, where 1 is the maximum; inconclusive means response in the unintended direction; inactive means score below 0.9.

Test system: not listed separately
Assay: STM_H9_OrnCyssISnorm_ratio: Stemina devTOX quickPredict H9 human embryonic stem cell (hESC)-based Assay for Ornithine (ORN):Cystine (CYSS) Ratio (AID 2283714)
Procedure, shortened: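 Steps: H9 hESCs in pluripotent state dosed 72h, medium plus compound renewed every 24h; conditioned medium from the final 24h deproteinized in 40% acetonitrile; ORN and CYSS quantified by UPLC-HRMS with C13 spike-ins; ratio relative to vehicle.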

| Compound | AC50 | outcome |
| --- | --- | --- |
| CCOC(=O)c1ccccc1C(=C1C=C(Br)C(=O)C(Br)=C1)c1cc(Br)c(O)c(Br)c1 | 3.9 µM (active) |  |
| Nc1ccc(N)c(Cl)c1 | 13.5 µM (active) |  |
| CN(C)c1ccc(N=Nc2ccccc2C(=O)O)cc1 | 37.5 µM (active) |  |
| O=C1CCCCCCCCCCC(=O)OCCO1 |  | inactive |

Read-out: not listed separately
Assay: CEETOX_H295R_MTT_cell_viability: Viability Assessment in the CeeTox HT-H295R MTT Assay (AID 2283718; active means hit-call score of the fitted dose curve at least 0.9, where 1 is the maximum; inactive means score below 0.9;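 on AC50: curve fitted both ways so AC50 may mark viability loss or gain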)
Procedure, shortened: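 MTT reduction (0.5 mg/ml, 4 h at 37 C; absorbance at 570 and 650 nm) gave viability as background-corrected percent change versus controls. H295R cells had 48 h forskolin (10 uM) prestimulation, then 48 h chemical exposure at 0.1% DMSO.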

| Compound | outcome | AC50 |
| --- | --- | --- |
| O=C(C=Cc1ccccc1)OCc1ccccc1 | inactive |  |
| COc1ccc2nc(N)sc2c1 | inactive |  |
| CCCCC/C=C\CCC=O | inactive |  |
| C#CC1(O)CC[C@H]2[C@@H]3CCC4=CCCC[C@@H]4[C@H]3CC[C@@]21C (stereo not given in full) | inactive |  |
| COC(=O)c1c(C)cc(O)c(C)c1O | inactive |  |
| CCCCNc1ccc(NCCCC)c2c1C(=O)c1ccccc1C2=O | inactive |  |
| S=C(NC1CCCCC1)NC1CCCCC1 | inactive |  |
| Oc1ccc(Cl)cc1Cc1cc(Cl)ccc1O | inactive |  |
| C=COCCCC | inactive |  |
| Cc1ccc(C(C)c2ccc(C)c(C)c2)cc1C | inactive |  |
| COCc1c(C(C)C)nc(C(C)C)c(/C=C/[C@@H](O)C[C@@H](O)CC(=O)O)c1-c1ccc(F)cc1 | inactive |  |
| CCCCCCCCCCCCCOP(=O)(O)O | inactive |  |
| C1=CCCC1 | inactive |  |
| O=C(Nc1ccccc1SSc1ccccc1NC(=O)c1ccccc1)c1ccccc1 | inactive |  |
| CO[Si](CCC1CCC2OC2C1)(OC)OC (stereo not given) | inactive |  |
| CCOC(=O)Cc1cccc2ccccc12 | inactive |  |
| CN(C)c1ccc(C(=N)c2ccc(N(C)C)cc2)cc1 |  | 0.0018 µM (active) |

Target: Luciferin 4-monooxygenase (Photinus pyralis) (UniProt P08659)
Assay: CCTE_Simmons_QuantiLum_inhib_2: CCTE's Firefly Luciferase Inhibition Assay, Simmons Lab (AID 2283767);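 on AC50: potency for inhibitors that lower luciferase luminescence relative to DMSO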
Procedure, shortened: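 Counter-screen for nonspecific enzyme inhibition: purified firefly luciferase incubated 30 min at 37C with chemicals up to 87.5 uM final, then luminescence measured after luciferin/dATP injection; activity fitted against DMSO baseline.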

Luciferin 4-monooxygenase (Photinus pyralis), sequence (P08659 whole entry, looked up): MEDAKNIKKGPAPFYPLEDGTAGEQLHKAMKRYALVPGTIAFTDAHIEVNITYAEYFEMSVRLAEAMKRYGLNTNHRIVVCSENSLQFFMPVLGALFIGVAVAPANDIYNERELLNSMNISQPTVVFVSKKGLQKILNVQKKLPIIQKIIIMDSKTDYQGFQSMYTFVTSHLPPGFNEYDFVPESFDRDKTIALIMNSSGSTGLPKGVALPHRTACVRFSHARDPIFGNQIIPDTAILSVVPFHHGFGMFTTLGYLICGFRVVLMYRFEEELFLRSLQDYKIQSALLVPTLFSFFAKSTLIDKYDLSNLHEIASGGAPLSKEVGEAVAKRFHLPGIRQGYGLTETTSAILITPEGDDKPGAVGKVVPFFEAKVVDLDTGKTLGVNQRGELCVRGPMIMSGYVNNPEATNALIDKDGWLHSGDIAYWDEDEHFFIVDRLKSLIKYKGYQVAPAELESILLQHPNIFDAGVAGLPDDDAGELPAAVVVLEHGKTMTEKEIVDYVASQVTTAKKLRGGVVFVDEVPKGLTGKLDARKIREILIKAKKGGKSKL

| Compound | outcome | AC50 |
| --- | --- | --- |
| C1CN(SSN2CCOCC2)CCO1 | inactive |  |
| CC(C)(C)c1ccc(-c2ccc(C(C)(C)C)cc2)cc1 | inactive |  |
| O=S1(=O)OC(c2ccc(O)cc2)(c2ccc(O)cc2)c2ccccc21 |  | 36.6 µM (active) and 21.5 µM (active) |
| COC(=O)c1c(C)cc(O)c(C)c1O | inactive |  |
| CCCCC/C=C\C/C=C\CCCCCCCC(=O)OC | inactive |  |
| O=S(=O)(O)c1ccccc1C=Cc1ccc(-c2ccc(C=Cc3ccccc3S(=O)(=O)O)cc2)cc1 | inactive |  |
| CC(C)(C)c1ccc(N)cc1 | inactive |  |
| CNC(=S)NN | inactive |  |
| CCCCCCCCCCCCCOP(=O)(O)O | inactive |  |
| CC/C=C\C/C=C\C/C=C\CCCCCCCC(=O)O | inactive |  |
| c1ccc2c(c1)ccc1cc3c(ccc4ccccc43)cc12 |  | 0.105 µM (active) |
| O=C(c1ccccc1)c1ccc(O)c(O)c1O | inactive |  |
| Cc1ccc(N/N=c2\c(=O)cc/c(=N/Nc3ccc(S(=O)(=O)O)cc3)c2=O)c(C)c1 |  | 53.8 µM (active) |
| CCN(CCC#N)c1ccc(N=Nc2c(Cl)cc([N+](=O)[O-])cc2Cl)cc1 |  | 53.8 µM (active) |
| CN(C)c1ccc(C(=N)c2ccc(N(C)C)cc2)cc1 | inactive |  |

Test system: not listed separately
Assay: ACEA_AR_agonist_AUC_viability: ACEA Biosciences xCELLigence Real-Time Cell Analysis on Androgen Receptor Agonism for Viability (AID 2283775);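 on AC50: viability read 80 hours after compound addition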
Procedure, shortened: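 Read-out is area under the impedance curve at 80 h post-dose in 22Rv1 cells, with DMSO as baseline and signal loss taken as reduced viability. Compounds ran in duplicate from 100 uM final.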

| Compound | AC50 | outcome |
| --- | --- | --- |
| CCCCC/C=C\CCC=O | 16.6 µM (active) |  |
| CNC(=S)NN |  | inactive |
| CC/C=C\C/C=C\C/C=C\CCCCCCCC(=O)O |  | inactive |

Test system: not listed separately
Assay: ACEA_AR_antagonist_AUC_viability: ACEA Biosciences xCELLigence Real-Time Cell Analysis on Androgen Receptor Antagonism for Viability (AID 2283776);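 further: 22Rv1 human prostate cancer cells growing on impedance electrode plates; area under impedance growth curve at 80 h after dosing as viability; hits lower the growth signal relative to DMSO meaning cytotoxicity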
Procedure, shortened: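 22Rv1 prostate cells, continuous dosing up to 100 uM final (0.5% DMSO max), duplicate plates. Growth measured by impedance; AUC at 80 h, loss of signal vs DMSO.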

| Compound | outcome | AC50 |
| --- | --- | --- |
| O=C(C=Cc1ccccc1)OCc1ccccc1 | inactive |  |
| CC(C)(C)c1ccc(-c2ccc(C(C)(C)C)cc2)cc1 | inactive |  |
| CCCCC/C=C\CCC=O | inactive |  |
| COC(=O)c1c(C)cc(O)c(C)c1O |  | 4.23 µM (active) |
| CCCCC/C=C\C/C=C\CCCCCCCC(=O)OC | inactive |  |
| O=S(=O)(O)c1ccccc1C=Cc1ccc(-c2ccc(C=Cc3ccccc3S(=O)(=O)O)cc2)cc1 | inactive |  |
| CC(C)(C)c1ccc(N)cc1 | inactive |  |
| CNC(=S)NN | inactive |  |
| Oc1ccc(Cl)cc1Cc1cc(Cl)ccc1O |  | 8.53 µM (active) |
| Cc1ccc(C(C)c2ccc(C)c(C)c2)cc1C | inactive |  |
| CCCCCCCCCCCCCOP(=O)(O)O | inactive |  |
| CC/C=C\C/C=C\C/C=C\CCCCCCCC(=O)O | inactive |  |
| c1ccc2c(c1)ccc1cc3c(ccc4ccccc43)cc12 |  | 0.287 µM (active) |
| Cc1ccc(N/N=c2\c(=O)cc/c(=N/Nc3ccc(S(=O)(=O)O)cc3)c2=O)c(C)c1 |  | 8.3 µM (active) |
| CCN(CCC#N)c1ccc(N=Nc2c(Cl)cc([N+](=O)[O-])cc2Cl)cc1 |  | 3.41 µM (active) |
| CN(C)c1ccc(C(=N)c2ccc(N(C)C)cc2)cc1 |  | 3.19 µM (active) |
